Screens as filed in PubChem.
This is a sample that favours compounds with a hit; in the whole collection about 0.42% have one here.
N370S GC mod = inhibits or activates N370S mutant glucocerebrosidase; Potency, µM (doses to about 59.4 µM), for inactives: at the highest dose activity change, negative = inhibition, most hits filed as inhibitors; N370S GC spleen homogenate, 4MU-glucoside fluorescence; 330,000 compounds, 0.092% hits; AID 2101; P04062;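 note: 0% = full enzyme activity and -100% = no enzyme basal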
GAA glycogen = GAA glycogen-cleavage inhibition or activation. recombinant GAA, glycogen substrate, Amplex Red glucose oxidase fluorescence. 300,000 compounds, 0.38% hits. Potency, µM (series often up to 76.4 µM), for inactives: top-dose activity change, negative = inhibition, usual class: inhibitors. P10253;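 note: 0% = full enzyme reaction and -100% = no-enzyme basal signal; the screen sought inhibitors and activators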
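Natural-substrate format: glycogen cleavage by 4 nM human enzyme, glucose read by Amplex Red coupling (Ex 573, Em 610 nm). Normalized to enzyme and no-enzyme controls.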
GAA inhib = alpha-glucosidase (human) inhibition; P10253; purified human GAA, 4-MU-alpha-glucoside fluorescence; Potency, µM (doses to about 76.9 µM), without a hit: at the top dose activity change, negative = inhibition, actives largely listed as inhibitors; 200,000 compounds, 0.005% hits; AID 1466;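 note: plate controls were uninhibited enzyme wells for no effect and no-enzyme background for full effect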
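Activity normalized between no-enzyme (basal) and enzyme-only wells. Conditions: 4 nM human enzyme, 400 uM fluorogenic substrate, citrate/phosphate pH 5.0 with Tween-20, 20 min room temperature, compounds up to 77 uM.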
GAA spleen mod = lysosomal alpha-glucosidase (human) modulation; P10253; human spleen homogenate, 4-MU-alpha-glucoside fluorescence; Potency, µM (series often up to 79.9 µM), inactives show at the highest dose activity change, negative = inhibition, actives largely listed as inhibitors; 240,000 compounds, 0.006% hits;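 note: 0% = enzyme with vehicle and -100% = no enzyme basal signal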
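AC50 values come from Hill-equation fits of concentration-response data, normalized to no-enzyme and full-activity controls. Enzyme source: 1 ug human spleen homogenate; 1 mM fluorogenic 4-MU glucoside, pH 5.0 citrate buffer, 37 C, 40 min.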
LMNA splice mod = changes lamin A minigene splicing in HeLa cells; HeLa LMNA splicing GFP/RFP minigene ratio, 48 h; Potency, µM (top dose mostly 46.1 µM), for the others: at the top dose ratio change, negative = inhibition, usual class: inhibitors; 200,000 compounds, 0.01% hits; AID 1487; active = well fitted inhibition curve with a large enough effect in the signal ratio, with a control signal flat, not every such curve was filed as active; inconclusive = small, poorly fitted or top-dose-only effect, or effect the other way, or a change in a side signal; the % refers to the signal ratio
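S3 HeLa stable clones carrying a lamin A-EGFP splicing minigene plus DsRed2 were seeded at 600 cells/well in Opti-MEM with 2% FBS, pin-dosed and incubated 48 h at 37°C. Acumen cytometry (488 nm) gave the GFP/RFP total-intensity ratio.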
Starred values were filed as active, the others as inactive; u = inconclusive; x = no result given; ! = not active in a repeat; [ ] = remark or other dose. Unless noted, calls come from the whole dose curve; as a rule, active = well fitted curve in the direction sought with a large enough effect; inconclusive = small, poorly fitted or top-dose-only effect, or another doubt; inactive = no such curve, though single readings can be large; an effect the other way counts as inactive or inconclusive. Unless noted, % is set by controls: 0 for no effect and ±100 for the full control effect; potency is the fitted concentration of half-maximal effect.

SMILES | N370S GC mod | GAA glycogen | GAA inhib | GAA spleen mod | LMNA splice mod
CC(=O)/C(=N\Nc1ccc(C)cc1)N1CCOCC1 | -18.3% | 12.5µM* | -1.9% | 1.1% | u
Oc1ccc(/C=N/NC(=S)N/N=C/c2ccc(O)cc2)cc1 | -3.9% | 3.55µM* | 4.7% | 1.9% | x
CCCc1cc(Nc2c(C)n(C)n(-c3ccccc3)c2=O)n2c(nc3ccccc32)c1C#N | -6.9% | 14.1µM* | u | -2.2% | -5.5%
C/C(=N\N1CCN(C2c3ccccc3-c3ccccc32)CC1)c1ccncc1 | 1.0% | 28.2µM* | u | 4.8% | 16.9%
CCc1nn(CC(=O)N2CCN(c3cccc(C(F)(F)F)c3)CC2)c(=O)c2cccn12 | x | -10.3%[76.3 µM] | x | x | x
C=CCC(C)(O)C(=O)OCC (centres undefined) | -8.4% | x | x | 1.9% | x
CC(=O)c1ccc(NC(=O)COc2ccccc2-c2nc(C(C)C)no2)cc1 | x | -9.8%[76.3 µM] | x | x | x
Oc1ccc(Nc2nc3ccccc3nc2Nc2ccc(O)cc2)cc1 | 4.47µM* | 19.8µM* | -1.4% | -1.9% | u
COc1ccc(-c2nc3cnccn3c2Nc2ccc(C)cc2)cc1 | u | 7.08µM* | 2.0% | -21.7% | -20.0%
C[C@]12CC[C@@H](O)C[C@@H]1CC[C@@H]1[C@@H]2CC[C@]2(C)C=CC[C@@H]12 | 4.0% | x | x | 4.4% | x
COc1ccc(/C=N\NC(=O)C2=NNC(=O)C2C)cc1 (centres undefined) | -3.7% | 28µM* | 4.7% | -7.7% | 5.1%
Cc1c(Cl)cccc1-n1ncc(C(=O)Nc2ccc3c(c2)OCCO3)c1C1CCN(C(=O)OC(C)(C)C)CC1 | x | x | x | x | -11.1%[46 µM]
COc1ccc(CCN2C(=O)CC(Nc3ccc(N4CCOCC4)cc3)C2=O)cc1OC (centres undefined) | -9.0% | 15.7µM* | -1.4% | -4.8% | 7.4%
O=[N+]([O-])c1ccc(N/N=C/c2c[nH]c3ccccc23)cc1 | x | 17.8µM* | 3.7% | -20.1% | 0.7%[0.0737 µM]
COc1cccc(/C=N/Nc2ccc(S(=O)(=O)O)cc2)c1O | -3.9% | 7.88µM* | 5.1% | 1.3% | 3.0%
CN(C(Cc1ccc(OS(=O)(=O)c2cccc3cnccc23)cc1)C(=O)N1CCN(c2ccccc2)CC1)S(=O)(=O)c1cccc2cnccc12 (centres undefined) | 5.4% | x | x | 4.9% | x
NC(N)=N/N=C/c1ccc(OCc2ccccc2)c(OCc2ccccc2)c1 | 11.2µM* | -9.2%[76.3 µM] | x | x | x
CSc1ccc(-c2nc3cnccn3c2Nc2ccc3c(c2)OCO3)cc1 | -0.7% | 22.2µM* | -27.7% | -4.5% | u
CCCCn1cnc2c(c(-c3ccccc3)c(-c3ccccc3)n2Cc2ccco2)c1=N | u | 4.4% | x | 1.5% | x
COc1cccc(-c2nc(NCc3ccccc3OC)c3ccccc3n2)c1 | 14.1µM* | x | x | 2.3% | u
Cc1ccc(N=Nc2c(N)n[nH]c2N)cc1 | 0.6% | u | x | x | x
Cc1ccc(-c2csc(=Nc3ccccc3)n2Cc2ccc3c(c2)OCO3)cc1C | x | -12.0%[76.3 µM] | x | x | x
Nc1ccc(N)c([N+](=O)[O-])c1 | x | x | x | -0.7% | x
CC1(C)OCC(CSC2=C(SCC3COC(C)(C)O3)C(=O)c3ncccc3C2=O)O1 (centres undefined) | -18.1% | x | x | 9.9% | x
COC(=O)c1ccc(NC(=S)Nc2ccc(O)cc2)cc1 | -15.6% | 7.94µM* | 4.3% | 6.7% | u
SMILES | N370S GC mod | GAA glycogen | GAA inhib | GAA spleen mod | LMNA splice mod
CC(=O)Nc1ccc(Nc2nc(-c3ccccc3)nc3ccccc23)cc1 | 6.31µM* | -11.1% | -0.1% | 0.7% | x
CCOc1cc(CNCCO)cc(Br)c1OCc1ccc(Cl)cc1Cl | 10µM* | -3.8% | -15.0% | -8.6% | u
Cc1c(C)n(Cc2ccc(F)cc2)c2ccc(C(=O)NCCN3CCOCC3)cc12 | 14.1µM* | 3.6%[76.3 µM] | x | x | x
COCCNC(=O)COc1ccc(OCCNC[C@H](O)COc2ccccc2)cc1 | 6.4% | x | x | -1.3% | x
Cc1o[nH]c(=O)c1CCC(N)C(=O)O (centres undefined) | -13.6% | x | x | 4.1% | x
COC(=O)CCCC1=CC2=C(c3ccccc3)C(=O)C(C)(OC(=O)C3CCCC3)C(=O)C2=CN1CCCOC(C)C (centres undefined) | 3.1%[12.8 µM] | x | x | 12.2%[17.4 µM] | -13.8%[9.22 µM]
COc1cc(C2NC(=O)NC(C)=C2C(=O)OCc2ccc(C)cc2)cc(OC)c1O (centres undefined) | -0.4% | 9.92µM* | 1.0% | 9.7% | 3.1%
C[C@H]1[C@H](C)CC[C@]2(C(=O)O)CC[C@]3(C)C(=CCC4[C@@]5(C)CC[C@H](O)C(C)(C)[C@@H]5CC[C@]43C)[C@H]12 (some centres undefined) | 2.6% | x | x | 0.9% | x
Oc1ccc(Cl)cc1C=Nc1ccc2c3c(cccc13)CC2 | -5.3% | 0.2% | 8.5% | 3.7% | u
C=C[C@@]1(C)CC[C@H](O)[C@H]2C(=O)CCC[C@@H]21 | -13.3% | x | x | -4.9% | x
COc1cc(C2CC(=O)Oc3c2c(=O)[nH]c2ccccc32)cc(OC)c1OC (centres undefined) | x | 50.1µM* | x | x | x
CC(C)N1C(=O)CC(Nc2ccc(N3CCOCC3)cc2)C1=O (centres undefined) | x | 25.1µM* | -6.0% | -2.5% | 6.6%
O=C1CC(Nc2ccc(N3CCOCC3)cc2)C(=O)N1C1CCCCC1 (centres undefined) | -4.1% | 12.6µM* | 0.2% | -1.0% | 8.3%
CCc1c(C)c(C#N)c2nc3ccccc3n2c1Nc1c(C)n(C)n(-c2ccccc2)c1=O | 9.7% | 25.1µM* | 4.0% | 3.1% | 10.6%
Cc1nc2ccccc2nc1N/N=C/c1ccc(O)cc1 | -27.0% | 25.1µM* | x | 1.5% | x
Nc1n[nH]c(N)c1N=Nc1ccc2c(c1)OCO2 | -11.6% | 12.6µM* | -7.9% | -1.9% | -17.7%[9.22 µM]
COc1cc(/C=N/N=C(N)N)ccc1OCc1ccc(Cl)cc1 | 7.94µM* | -6.0% | 2.6% | 2.0% | x
Cc1[nH]c(/C=C2/C(=O)Nc3ccc(S(=O)(=O)Cc4c(Cl)cccc4Cl)cc32)c(C)c1C(=O)N1CCCC1CN1CCCC1 (centres undefined) | -17.7% | x | x | -12.4% | x
Brc1ccc(C2C3=C(Nc4ncnn42)c2ccccc2OC3c2ccncc2)cc1 (centres undefined) | 14.1µM* | -24.7% | -0.2% | 3.5% | u
CCNc1ccc(S(=O)(=O)N(C)C)cc1NCC(=O)Nc1ccc(Br)cc1F | 8.9% | u | 0.0% | -4.6% | u
Oc1ccc(/C=N/Nc2ccccc2)cc1 | -1.7% | u | 7.9% | 0.7% | -1.8%[46 µM]
Cc1ccc(S(=O)(=O)N/N=C/c2ccc(O)cc2O)cc1[N+](=O)[O-] | 7.8% | 25.1µM* | x | -0.7% | x
C1CCN2CC3CC(CN4CCCC[C@@H]34)C2C1 (some centres undefined) | -1.9% | x | x | 6.2% | x
CC1CCC(NC(=O)Nc2cccs2)CC1 (centres undefined) | 1.8% | 15.8µM* | -7.7% | -6.6% | 11.4%
O=c1oc2ccc(Cl)cc2nc1/C=C(\O)c1ccco1 | -14.0% | 7.08µM* | x | 1.2% | x
Cc1ccc(S(=O)(=O)N2CCN(C(=O)N(c3ccccc3)c3ccccc3)CC2)cc1 | x | u | 25.1µM* | -27.0% | -12.3%
